Pf Dd2 inh: inhibitors of Plasmodium falciparum Dd2 growth | P. falciparum Dd2 growth, SYBR Green, 72 h | hit rate 4.3% among 120,000 | Potency, µM (series often up to 28.9 µM), actives largely listed as inhibitors; active = well fitted inhibition curve with a large enough effect; note: nearly all actives have a fitted effect of over 65% in size
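Infected erythrocytes (Dd2, 0.3% parasitemia, 2.5% hematocrit final) are added to compound in RPMI-1640/Albumax II medium, grown 72 h at 37C in low oxygen, then lysed with saponin/Triton-X containing SYBR Green and read by fluorescence.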
Each line names hits and unclear results; the compound was inactive in the other large screens. Shown is part of a subset that was picked to be rich in hits.

NC(=O)[C@@H]1CN(C(=O)CC2CC2)C[C@H]1COc1ccccc1	none
O=C(Nc1cccc(NC(=O)c2ccccc2F)c1)c1ccccc1	none
CCCS(=O)(=O)NCC(=O)N1CCCCCNC(=O)CC1c1ccccc1 (stereo not drawn)	none
Cc1oc(-c2cccc(Cl)c2)nc1CN1CCC(C(=O)NCCCN2CCN(c3ccc(F)cc3)CC2)CC1	Pf Dd2 inh 5.62µM
CC(C)CC(=O)NCCC1CCN(C(=O)Nc2ccccc2)CC1	none
COc1ccc(C(=O)N2CCC3(CC2)NCCc2c3[nH]c3ccccc23)cc1	none
COCCNC(=O)c1cnn(-c2ccc(C)cc2C)c1C1CCN(C(=O)OC(C)(C)C)CC1	none
O=c1c2ccccc2nc2sc(Nc3cccc(C(F)(F)F)c3)nn12	none
c1cncc(CN2CCC(OC3CCN(Cc4ccncc4)CC3)CC2)c1	none
Cn1ccnc1C(=O)NC1CCc2nnc(C3CC3)n2CC1 (stereo not drawn)	none
c1cnc2nc(C3CCNCC3)[nH]c2c1	none
O=C(Nc1cc(Cl)ccc1Cl)c1ccc2c(c1)N(Cc1cccc(Cl)c1)C(=O)c1ccccc1S2=O (stereo not drawn)	Pf Dd2 inh 4µM
FC(F)(F)c1ccc(CN2CC[C@H](c3nc4ccccc4[nH]3)C2)cc1	none
O=C(NCc1ccccc1)c1cnc2n1CCN(Cc1cccc(O)c1)CC2	none
CCN(CC)c1ccc(NC(=O)CCS(=O)(=O)c2cccc3nsnc23)c(C)c1	none
NCCc1cccc(CN2CCC(OCc3ccccc3)CC2)c1	Pf Dd2 inh 4.47µM
O=C(Nc1ccc2nc(SCCOc3ccccc3)sc2c1)c1cccs1	Pf Dd2 inh 3.16µM
COc1ccc(N2CC(C(=O)N3CCC(C(=O)NCC(F)(F)F)C3)NC2=O)cc1 (stereo not drawn)	none
O=c1c2c(nc3cc[nH]n13)CN(S(=O)(=O)c1ccc(F)c(Cl)c1)CC2	none
COc1ccc(Cn2nnc(C(=O)Nc3cc(OC)ccc3OC)c2N)cc1	none
Cc1ccc(Cn2c(C3CCN(C(=O)c4ccc(C(C)(C)C)cc4)CC3)n[nH]c2=O)cc1	Pf Dd2 inh 2.51µM
Cn1c(Cn2ccnc2)nnc1C1CCCN(C(=O)Nc2ccccc2F)C1 (stereo not drawn)	none
CCc1nc(NC(CCn2cncn2)c2ccccc2)c2cnn(C)c2n1 (stereo not drawn)	none
COCC[C@]1(O)CCN(Cc2cc(F)ccc2-n2cccn2)C[C@H]1C	none
CN(Cc1cccnc1)Cc1nc(C2(O)CCN(C(=O)c3ccc(F)cc3)CC2)cs1	none
COc1cccc(-c2cc(C3CCN(C(=O)Nc4ccccc4F)CC3)[nH]n2)c1	none
O=C(c1ccc(F)c(Cl)c1)N1CCC(c2n[nH]c(=O)n2-c2ccccc2)CC1	none
O=C(Cc1ccccc1F)N1CCC(Oc2ncccc2C(=O)N2CCCCC2)C1 (stereo not drawn)	none
COC(=O)[C@H]1CN(C(=O)c2cccnc2)CCN1C(=O)N1CCOCC1	none
Cc1ccc(-c2nc(C(=O)NCc3ccc(OC(C)C)cc3)no2)cc1	none
Cc1ccc(-n2ncc(C(=O)NCc3ccco3)c2C2CCN(C(=O)OC(C)(C)C)CC2)cc1C	Pf Dd2 inh 11µM
CCn1cc(C(=O)NCCCN(CC(C)C)CC(C)C)c(=O)c2cc(S(=O)(=O)N3CCc4ccccc4C3)ccc21	none
Cc1ccc(-n2c(C3CCN(C(=O)c4cccc(C)c4)CC3)n[nH]c2=O)cc1	none
CN(C)Cc1cn2c(=O)n(C)cc(-c3ccc(O)c(F)c3)c2n1	none
Cc1cc(C(=O)N2CCC(n3c(=O)[nH]c4ccccc43)CC2)ccc1Cl	none
COCCN1C(=O)c2ccccc2C(C(=O)Nc2ccc(NC(C)=O)cc2)C12CCCCC2 (stereo not drawn)	none
CN(C)c1cccc(C(=O)NCC2CCN(c3cc(-c4ccc(Cl)cc4)[nH]n3)CC2)c1	none
Cc1ccc(-c2cc3c(=O)n(CCNC(=O)c4ccc(F)c(F)c4)ccn3n2)c(C)c1	none
CCc1ccc(NC(=O)c2ccc(F)c(S(=O)(=O)N3CCC(C)CC3)c2)cc1	none
CCOc1cc(C(=O)NC2CCN(c3cc(-c4cccs4)[nH]n3)C2)cc(OCC)c1OCC (stereo not drawn)	none
CN1CCCCC12Cc1ccccc1CN(C(=O)CCCC(=O)O)C2 (stereo not drawn)	none
N[C@@H]1CCN(Cc2ccccc2OCc2ccc(Cl)cc2)C[C@H]1O	Pf Dd2 inh 4.5µM
O=C(NC[C@H]1OC[C@@H](NC2CCCCC2)[C@@H]1O)C1CC1	none
O=C([C@@H]1C[C@@H](c2ccc(F)cc2)N(Cc2ccccc2)C1)N1CCN(c2ccccn2)CC1	Pf Dd2 inh 7.08µM
CCC1=C(c2ccc(C)cc2)S(=O)(=O)N=C1N1CCC(C(=O)NCCc2cccc(OC)c2)CC1	Pf Dd2 inh 7.9µM
CCN(C(=O)Cc1nc(-c2ccc(OC)cc2)no1)c1cccc(Cl)c1	none
O=c1[nH]ccn1C1CCN(Cc2ccccc2)CC1	none
CCN1c2cc(C(=O)NCc3ccccc3F)ccc2C(=O)N2CCCCCC21 (stereo not drawn)	none
Cc1ccc(S(=O)(=O)N2CCCC3(CCC(=O)N(C4CC4)C3)C2)cc1C (stereo not drawn)	none
CCOC(=O)C1(Cc2ccccc2C(F)(F)F)CCN(C(C)Cc2cccc(C)n2)CC1 (stereo not drawn)	Pf Dd2 inh 12.6µM
CCNC(=O)c1ccc2c(c1)N(C(=O)c1ccc(F)cc1)CC2	none
